Measurements taken from the supplement of paper PMC11732987, “Enantioselective OTUD7B fragment discovery through chemoproteomics screening and high-throughput optimisation” (Communications Chemistry, 2025).

How the values were obtained:
Experiment in all cases: log2 ratio of Biotin-Ahx-Ub-VS probe labelling (fragment/DMSO); higher = less target engagement (more negative = stronger competition), active = hit call of the paper (q ≤ 0.05, log2 ratio ≤ -1)
Details in all cases: compound concentration: 200 uM; treatment time: 3 h
[1] = target: USP34 (UniProt Q70CQ2)
Summary of the method: (§1)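 Triplicate samples of HEK293T lysate, 495 µg each, received fragment at 200 µM or vehicle for 3 h, followed by Biotin-Ahx-Ub-VS (0.5 µM final) for 1 h. After NeutrAvidin enrichment of labelled DUBs and LysC/trypsin digestion, peptides were run by diaPASEF LC-MS/MS. The values are average log2 fragment/vehicle ratios from global-median-normalised Spectronaut label-free quantities, tested by unpaired t-test on proteins having ≥2 unique peptides.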

[2] = target: T1, USP36 (UniProt Q9P275)
T1 sequence (whole entry): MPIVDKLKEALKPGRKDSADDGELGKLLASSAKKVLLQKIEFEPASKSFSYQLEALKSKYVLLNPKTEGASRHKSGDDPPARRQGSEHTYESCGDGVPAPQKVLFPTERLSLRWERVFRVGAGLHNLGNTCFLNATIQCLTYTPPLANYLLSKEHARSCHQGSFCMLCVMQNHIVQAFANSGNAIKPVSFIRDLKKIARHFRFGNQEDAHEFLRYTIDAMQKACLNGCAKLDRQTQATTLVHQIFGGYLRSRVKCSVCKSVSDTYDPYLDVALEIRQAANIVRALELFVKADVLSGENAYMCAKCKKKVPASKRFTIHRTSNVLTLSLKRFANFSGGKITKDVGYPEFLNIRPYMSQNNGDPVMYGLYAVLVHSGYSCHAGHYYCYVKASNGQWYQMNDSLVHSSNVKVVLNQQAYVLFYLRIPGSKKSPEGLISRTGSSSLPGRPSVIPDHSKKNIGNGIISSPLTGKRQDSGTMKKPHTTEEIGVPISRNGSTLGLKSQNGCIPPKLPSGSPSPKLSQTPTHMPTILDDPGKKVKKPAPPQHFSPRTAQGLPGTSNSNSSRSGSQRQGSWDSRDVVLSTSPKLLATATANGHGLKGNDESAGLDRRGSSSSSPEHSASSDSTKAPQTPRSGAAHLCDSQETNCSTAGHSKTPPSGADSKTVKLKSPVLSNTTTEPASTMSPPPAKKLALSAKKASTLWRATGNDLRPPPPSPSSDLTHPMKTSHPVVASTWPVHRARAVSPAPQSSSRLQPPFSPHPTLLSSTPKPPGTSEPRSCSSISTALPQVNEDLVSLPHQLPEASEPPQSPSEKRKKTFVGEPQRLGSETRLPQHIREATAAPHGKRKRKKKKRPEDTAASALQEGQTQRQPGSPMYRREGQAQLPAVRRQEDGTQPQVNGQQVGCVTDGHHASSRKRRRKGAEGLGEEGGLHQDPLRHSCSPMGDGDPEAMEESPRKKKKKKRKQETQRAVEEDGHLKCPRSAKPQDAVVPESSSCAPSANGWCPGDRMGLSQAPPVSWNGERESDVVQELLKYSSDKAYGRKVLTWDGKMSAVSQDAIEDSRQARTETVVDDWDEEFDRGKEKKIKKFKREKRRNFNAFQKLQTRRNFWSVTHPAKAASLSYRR
Summary of the method: as §1

[3] = target: T2, USP38 (UniProt Q8NB14)
T2 sequence (whole entry): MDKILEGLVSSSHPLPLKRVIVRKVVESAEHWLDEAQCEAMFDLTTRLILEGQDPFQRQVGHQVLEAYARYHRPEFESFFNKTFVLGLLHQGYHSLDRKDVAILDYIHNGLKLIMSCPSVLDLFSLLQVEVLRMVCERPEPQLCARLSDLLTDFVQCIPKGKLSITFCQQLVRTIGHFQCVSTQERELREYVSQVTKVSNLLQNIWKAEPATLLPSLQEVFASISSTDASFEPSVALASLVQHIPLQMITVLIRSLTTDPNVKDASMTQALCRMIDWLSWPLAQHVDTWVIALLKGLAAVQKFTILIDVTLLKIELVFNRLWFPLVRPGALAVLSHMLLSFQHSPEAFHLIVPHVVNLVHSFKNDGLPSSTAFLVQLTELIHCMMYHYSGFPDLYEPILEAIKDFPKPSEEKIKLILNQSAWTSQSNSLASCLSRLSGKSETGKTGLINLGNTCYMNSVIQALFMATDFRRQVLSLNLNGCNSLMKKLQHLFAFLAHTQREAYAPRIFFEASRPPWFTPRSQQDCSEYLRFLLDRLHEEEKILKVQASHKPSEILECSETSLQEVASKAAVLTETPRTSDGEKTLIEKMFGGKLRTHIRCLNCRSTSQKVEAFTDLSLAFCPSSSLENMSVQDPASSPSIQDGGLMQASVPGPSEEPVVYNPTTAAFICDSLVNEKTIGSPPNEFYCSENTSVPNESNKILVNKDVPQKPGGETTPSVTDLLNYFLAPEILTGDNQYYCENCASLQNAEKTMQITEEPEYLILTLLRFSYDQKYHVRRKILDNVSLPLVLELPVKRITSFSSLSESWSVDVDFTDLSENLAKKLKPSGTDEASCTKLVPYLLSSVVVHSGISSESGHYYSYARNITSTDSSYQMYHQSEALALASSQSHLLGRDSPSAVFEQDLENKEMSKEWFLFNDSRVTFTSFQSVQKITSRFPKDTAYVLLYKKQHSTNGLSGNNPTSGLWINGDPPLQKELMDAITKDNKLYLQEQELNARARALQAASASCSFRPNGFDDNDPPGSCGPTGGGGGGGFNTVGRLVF
Summary of the method: as §1

[4] = target: T3, USP39 (UniProt Q53GS9)
T3 sequence (whole entry): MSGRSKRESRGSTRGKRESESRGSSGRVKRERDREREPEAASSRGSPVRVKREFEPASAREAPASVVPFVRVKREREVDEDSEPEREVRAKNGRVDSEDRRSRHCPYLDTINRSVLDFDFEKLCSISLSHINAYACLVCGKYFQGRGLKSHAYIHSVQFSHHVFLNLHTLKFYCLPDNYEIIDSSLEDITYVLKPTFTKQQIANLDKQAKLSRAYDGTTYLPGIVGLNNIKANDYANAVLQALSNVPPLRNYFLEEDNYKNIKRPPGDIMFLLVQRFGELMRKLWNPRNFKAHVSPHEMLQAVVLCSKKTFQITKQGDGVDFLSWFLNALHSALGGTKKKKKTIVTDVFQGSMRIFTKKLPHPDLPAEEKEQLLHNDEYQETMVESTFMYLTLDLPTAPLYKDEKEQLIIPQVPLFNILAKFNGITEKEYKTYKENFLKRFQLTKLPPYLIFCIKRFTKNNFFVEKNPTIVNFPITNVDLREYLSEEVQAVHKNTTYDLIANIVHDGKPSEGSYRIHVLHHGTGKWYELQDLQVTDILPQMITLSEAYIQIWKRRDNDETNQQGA
Summary of the method: as §1

[5] = target: T4, USP4 (UniProt Q13107)
T4 sequence (whole entry): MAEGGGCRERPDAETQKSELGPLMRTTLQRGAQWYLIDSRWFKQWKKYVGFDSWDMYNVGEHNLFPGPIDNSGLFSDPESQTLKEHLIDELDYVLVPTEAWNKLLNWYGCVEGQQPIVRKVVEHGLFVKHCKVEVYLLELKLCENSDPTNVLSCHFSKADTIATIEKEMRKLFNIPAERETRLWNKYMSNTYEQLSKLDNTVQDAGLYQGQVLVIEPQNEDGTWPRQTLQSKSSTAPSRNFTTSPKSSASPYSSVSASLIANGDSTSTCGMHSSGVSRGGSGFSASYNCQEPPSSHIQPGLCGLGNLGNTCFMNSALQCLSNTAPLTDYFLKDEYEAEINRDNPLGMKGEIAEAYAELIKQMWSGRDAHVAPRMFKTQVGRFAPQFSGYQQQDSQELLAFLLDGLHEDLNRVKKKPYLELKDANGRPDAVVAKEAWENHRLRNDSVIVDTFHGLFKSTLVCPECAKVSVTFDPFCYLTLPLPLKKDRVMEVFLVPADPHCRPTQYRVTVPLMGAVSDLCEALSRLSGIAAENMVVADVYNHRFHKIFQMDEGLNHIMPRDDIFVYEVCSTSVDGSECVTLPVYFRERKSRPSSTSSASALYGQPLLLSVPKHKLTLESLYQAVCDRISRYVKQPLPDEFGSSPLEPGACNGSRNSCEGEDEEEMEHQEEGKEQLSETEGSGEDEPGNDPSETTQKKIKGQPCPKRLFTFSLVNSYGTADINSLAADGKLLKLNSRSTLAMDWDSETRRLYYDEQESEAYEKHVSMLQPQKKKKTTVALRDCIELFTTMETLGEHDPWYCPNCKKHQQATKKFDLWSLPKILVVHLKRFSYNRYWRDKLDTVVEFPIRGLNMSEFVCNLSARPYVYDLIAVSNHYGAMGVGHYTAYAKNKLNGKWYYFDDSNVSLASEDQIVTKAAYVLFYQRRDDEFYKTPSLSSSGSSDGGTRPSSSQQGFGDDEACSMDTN
Summary of the method: as §1

Measured: log2 ratio of Biotin-Ahx-Ub-VS probe labelling

USP34, sequence (Q70CQ2 whole entry, the tested form may be a part): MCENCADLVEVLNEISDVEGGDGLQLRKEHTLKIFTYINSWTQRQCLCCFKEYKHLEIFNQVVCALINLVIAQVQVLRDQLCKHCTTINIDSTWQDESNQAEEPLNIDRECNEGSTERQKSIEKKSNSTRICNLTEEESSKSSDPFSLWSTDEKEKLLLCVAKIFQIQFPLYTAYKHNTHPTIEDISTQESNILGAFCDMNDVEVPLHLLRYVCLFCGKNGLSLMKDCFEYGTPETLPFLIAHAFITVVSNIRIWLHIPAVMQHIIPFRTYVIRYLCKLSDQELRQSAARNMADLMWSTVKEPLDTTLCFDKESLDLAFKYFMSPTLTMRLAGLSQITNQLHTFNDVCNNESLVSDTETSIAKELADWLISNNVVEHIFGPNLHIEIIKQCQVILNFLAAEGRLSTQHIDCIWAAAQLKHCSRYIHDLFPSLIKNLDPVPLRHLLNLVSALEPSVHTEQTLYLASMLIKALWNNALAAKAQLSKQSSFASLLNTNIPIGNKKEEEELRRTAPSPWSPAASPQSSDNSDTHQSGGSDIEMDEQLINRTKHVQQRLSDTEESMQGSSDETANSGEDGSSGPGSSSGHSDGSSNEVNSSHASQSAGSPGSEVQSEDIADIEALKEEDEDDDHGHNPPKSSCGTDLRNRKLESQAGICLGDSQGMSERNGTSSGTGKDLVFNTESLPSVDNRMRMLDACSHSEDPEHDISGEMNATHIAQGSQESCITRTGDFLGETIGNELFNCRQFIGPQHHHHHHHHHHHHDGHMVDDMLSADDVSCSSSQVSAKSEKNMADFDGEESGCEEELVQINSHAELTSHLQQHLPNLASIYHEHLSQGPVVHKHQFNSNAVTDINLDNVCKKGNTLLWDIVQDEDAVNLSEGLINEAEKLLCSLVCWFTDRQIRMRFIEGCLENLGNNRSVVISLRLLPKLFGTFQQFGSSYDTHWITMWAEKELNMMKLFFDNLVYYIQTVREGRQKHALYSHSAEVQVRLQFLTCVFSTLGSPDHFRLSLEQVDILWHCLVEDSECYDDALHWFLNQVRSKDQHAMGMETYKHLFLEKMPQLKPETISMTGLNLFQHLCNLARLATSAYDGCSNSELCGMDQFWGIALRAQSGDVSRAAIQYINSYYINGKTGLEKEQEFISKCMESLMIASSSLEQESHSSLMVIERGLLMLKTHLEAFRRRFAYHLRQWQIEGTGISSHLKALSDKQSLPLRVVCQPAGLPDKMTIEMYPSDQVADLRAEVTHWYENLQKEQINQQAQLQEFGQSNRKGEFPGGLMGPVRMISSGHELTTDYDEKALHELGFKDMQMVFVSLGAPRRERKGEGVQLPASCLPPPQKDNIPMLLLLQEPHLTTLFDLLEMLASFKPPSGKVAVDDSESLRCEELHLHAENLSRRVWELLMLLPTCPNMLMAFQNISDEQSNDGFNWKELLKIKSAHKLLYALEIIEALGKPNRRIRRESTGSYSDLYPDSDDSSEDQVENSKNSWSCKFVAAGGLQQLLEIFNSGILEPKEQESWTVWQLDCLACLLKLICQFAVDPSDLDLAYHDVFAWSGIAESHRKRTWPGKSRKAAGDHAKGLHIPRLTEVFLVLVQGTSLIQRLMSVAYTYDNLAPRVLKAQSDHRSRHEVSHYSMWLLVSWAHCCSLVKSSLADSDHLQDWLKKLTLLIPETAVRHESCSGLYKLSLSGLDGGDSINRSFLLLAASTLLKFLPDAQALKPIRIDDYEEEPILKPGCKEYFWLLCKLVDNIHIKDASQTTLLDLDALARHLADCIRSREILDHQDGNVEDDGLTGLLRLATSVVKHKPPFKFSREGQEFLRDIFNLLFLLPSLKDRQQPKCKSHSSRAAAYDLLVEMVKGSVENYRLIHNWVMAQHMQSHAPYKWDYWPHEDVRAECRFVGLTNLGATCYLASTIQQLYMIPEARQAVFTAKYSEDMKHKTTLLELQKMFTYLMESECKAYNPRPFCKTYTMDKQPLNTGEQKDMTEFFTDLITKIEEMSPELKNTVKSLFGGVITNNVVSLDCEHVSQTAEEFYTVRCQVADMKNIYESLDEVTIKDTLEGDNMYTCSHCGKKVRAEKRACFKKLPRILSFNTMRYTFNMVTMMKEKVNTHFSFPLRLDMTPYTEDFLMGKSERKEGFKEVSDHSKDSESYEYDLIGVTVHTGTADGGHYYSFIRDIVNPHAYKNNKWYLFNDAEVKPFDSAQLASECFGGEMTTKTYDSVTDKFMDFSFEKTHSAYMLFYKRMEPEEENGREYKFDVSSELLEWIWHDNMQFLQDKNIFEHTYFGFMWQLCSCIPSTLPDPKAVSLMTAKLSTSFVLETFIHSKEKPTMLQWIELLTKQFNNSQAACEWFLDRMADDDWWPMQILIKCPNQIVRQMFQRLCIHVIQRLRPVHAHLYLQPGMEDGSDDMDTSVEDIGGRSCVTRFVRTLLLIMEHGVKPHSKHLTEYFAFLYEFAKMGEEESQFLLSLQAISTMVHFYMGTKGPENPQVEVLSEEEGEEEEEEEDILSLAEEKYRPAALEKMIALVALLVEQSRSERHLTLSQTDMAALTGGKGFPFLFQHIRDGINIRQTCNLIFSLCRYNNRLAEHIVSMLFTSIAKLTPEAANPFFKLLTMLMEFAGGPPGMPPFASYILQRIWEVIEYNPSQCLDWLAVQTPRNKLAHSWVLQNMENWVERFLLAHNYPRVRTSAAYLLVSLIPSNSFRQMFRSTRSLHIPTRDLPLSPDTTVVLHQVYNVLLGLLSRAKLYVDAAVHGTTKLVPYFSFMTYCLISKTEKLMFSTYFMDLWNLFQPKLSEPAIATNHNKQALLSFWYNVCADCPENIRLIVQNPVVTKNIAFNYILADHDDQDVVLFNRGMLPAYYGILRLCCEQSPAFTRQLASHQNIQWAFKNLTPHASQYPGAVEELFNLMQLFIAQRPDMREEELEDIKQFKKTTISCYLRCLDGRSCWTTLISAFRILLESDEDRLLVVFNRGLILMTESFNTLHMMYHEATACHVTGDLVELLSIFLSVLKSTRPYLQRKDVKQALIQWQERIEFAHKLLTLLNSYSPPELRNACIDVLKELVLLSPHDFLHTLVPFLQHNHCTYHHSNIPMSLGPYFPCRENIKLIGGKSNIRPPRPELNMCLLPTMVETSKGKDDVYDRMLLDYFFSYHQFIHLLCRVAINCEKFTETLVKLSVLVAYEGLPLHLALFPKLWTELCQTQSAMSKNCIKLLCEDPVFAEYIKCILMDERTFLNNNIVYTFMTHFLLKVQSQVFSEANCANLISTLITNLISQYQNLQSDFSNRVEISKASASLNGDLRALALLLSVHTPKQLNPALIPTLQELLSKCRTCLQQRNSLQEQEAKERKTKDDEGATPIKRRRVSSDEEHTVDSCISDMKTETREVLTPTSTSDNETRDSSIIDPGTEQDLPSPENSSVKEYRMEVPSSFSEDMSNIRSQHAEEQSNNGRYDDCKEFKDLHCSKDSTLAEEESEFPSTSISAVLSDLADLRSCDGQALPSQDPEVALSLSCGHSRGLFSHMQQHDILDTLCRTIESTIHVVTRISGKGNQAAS

CS(=O)(=O)N1CCCN(C(=O)CCl)CC1
inactive: [1] -0.016 | [2] -0.255 | [3] -0.0208 | [4] 0.0871 | [5] -0.0865
